D1 potentiator: Potentiators of Human D1 Dopamine Receptor: qHTS | D(1A) dopamine receptor (Homo sapiens), P21728 | HEK293 TREx D1 cells, calcium flux, dopamine EC20 potentiation | potentiation, % at 10 µM | actives 0.036% (n = 360,000) | AID 504651, 2011; in the data active = potentiation above about 30%; note: 0% is about no effect
D1 antag: Antagonist of Human D 1 Dopamine Receptor: qHTS; actives 3.2% (n = 360,000); HEK293 TREx D1 cells, calcium flux, dopamine EC80; stronger effect = lower value; D(1A) dopamine receptor (Homo sapiens), P21728; activity change, negative = inhibition, % at 10 µM; in the data active = activity change below about -30%; note: % is set by controls: 0 for no effect and ±100 for the full control effect
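Using tetracycline-induced force-coupled D1 Hek293 cells and a calcium dye, signals were followed for 180 s after compound, then for 180 s after EC80 dopamine, to detect inhibitors.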
D3 ag: qHTS of D3 Dopamine Receptor Agonist: qHTS; D(3) dopamine receptor (Homo sapiens), P35462; D3R DiscoveRx beta-arrestin cells, luminescence, 90 min; max activation, %; actives 0.58% (n = 410,000); AID 652048, 2013; in the data active = max activation above about 30%; note: 0% is about no effect
Target sequence (P35462 whole entry, looked up): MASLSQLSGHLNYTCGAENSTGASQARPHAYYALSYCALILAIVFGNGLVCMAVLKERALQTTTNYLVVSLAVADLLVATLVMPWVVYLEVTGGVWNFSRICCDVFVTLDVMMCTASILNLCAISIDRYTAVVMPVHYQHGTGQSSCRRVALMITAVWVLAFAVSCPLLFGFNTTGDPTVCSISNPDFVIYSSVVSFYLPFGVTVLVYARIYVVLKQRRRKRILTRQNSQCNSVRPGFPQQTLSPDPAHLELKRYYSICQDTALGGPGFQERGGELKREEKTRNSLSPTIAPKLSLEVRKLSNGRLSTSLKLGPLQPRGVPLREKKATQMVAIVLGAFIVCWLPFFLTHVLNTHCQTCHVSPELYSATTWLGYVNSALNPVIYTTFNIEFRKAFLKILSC
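Agonist-mode cell screen: cells plated at 1500/well and incubated overnight at 37 °C, then exposed to library compounds for 90 min at 37 °C. Detection reagent was added for 30–60 min at room temperature, and luminescence was read.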
D1 ag: Allosteric Agonists of the Human D1 Dopamine Receptor: qHTS. D(1A) dopamine receptor (Homo sapiens), P21728. HEK293 T-REx D1 cells, calcium flux, agonist mode. activation, % at 2 µM. actives 1% (n = 360,000). AID 504660, 2011; in the data active = activation above about 30%; note: 0% is about no effect
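Tetracycline-induced HEK293 TREx D1 cells, force-coupled to calcium signalling, were dye-loaded with a no-wash calcium kit. Compound was pin-added after a 10 s baseline. Fluorescence was read kinetically at 1 cycle/s for 180 s, with calcium rises flagged as agonism.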
DRD3 antagonist: qHTS of D3 Dopamine Receptor Antagonist: qHTS; actives 2.5% (n = 360,000); D3R cells, DiscoveRx beta-arrestin luminescence, antagonist mode; stronger effect = lower value; AID 652054, 2013; max response, negative = inhibition, %; in the data active = max response below about -50%; inconclusive = no clear call, values can overlap the other calls; note: % is set by controls: 0 for no effect and ±100 for the full control effect
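Cells expressing the human receptor were seeded at 1500 cells/well, incubated overnight at 37 degrees C in 5% CO2, then exposed to library compounds with dopamine controls for 90 minutes at 37 degrees C before luminescent detection.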
An asterisk follows results filed as active; ? = inconclusive; · = no result given; ! = not active in a repeat. The list is not random: actives were taken first. Their share in the collection is about 6%.

SMILES | D1 potentiator | D1 antag | D3 ag | D1 ag | DRD3 antagonist
O=C(NCc1ccc2c(c1)OCO2)C(=O)NCC1OCCN1S(=O)(=O)c1ccc(Cl)cc1 (stereo unspecified) | -3.2 | -30.8* | 7.1 | 3.2 | 6.9
Cc1cc(OCC(=O)Nc2cccc(S(=O)(=O)NC3=NCCCCC3)c2)ccc1Cl | -2.2 | -30.8* | -4.2 | 4.7 | 22.7
Cc1cccc(NS(=O)(=O)c2ccc(C)c(C(=O)NCC(c3ccco3)N3CCCCC3)c2)c1 (stereo unspecified) | 3.2 | -2.1 | -2.2 | 3.8 | -8.7
Cc1ccc(NC(=O)NC2CCN(S(=O)(=O)c3ccc(F)cc3)CC2)cc1 | -7.4 | -53.4* | 9.6 | 2.7 | -13.2
CC(=O)Nc1cc(C(=O)NCc2ccccc2)ccc1Sc1ccc(C)cc1 | 0.4 | 9.4 | 2.4 | -1.1 | ·
CS(=O)(=O)N(CC(=O)Nc1ccc2c(c1)OCO2)Cc1ccccc1 | -5.2 | -5.9 | -3.5 | 0.9 | -4.1
CNC(=O)c1c(NC(=O)c2ccc(S(=O)(=O)N(C)c3ccccc3)cc2)sc2c1CCN(C(C)C)C2 | -1.2 | -11.8 | 4.2 | 90.2* | 22.1
COCCN1CCn2c(nc3cc(NC(=O)c4ccc(OC)cc4)ccc32)C1 | -1.4 | -51.6* | -5.8 | 0.3 | -13.7
O=C(CCC1N=C2c3ccccc3N=C(SCc3cccc(F)c3)N2C1=O)NCc1ccc(F)cc1 (stereo unspecified) | 0.8 | 18.8 | -15.0 | 0.5 | ·
O=C(COc1ccccc1)Nc1ccccc1C(=O)OCc1cc(=O)n2nc(C3CC3)sc2n1 | 0.3 | 1.6 | 5.3 | -2.1 | ·
Cc1cc(C)n2c(NC3CCCCC3)c(-c3cccnc3)nc2n1 | · | · | 2.2 | · | -3.3
CCN(CCCNc1ncnc2nc[nH]c12)c1cccc(C)c1 | -9.5 | -36.1* | 3.3 | 8.1 | 21.4
CCCC[C@]12Cc3cc(C#N)ccc3C(O1)c1c(cc(-c3ccccc3)oc1=O)O2 | 1.9 | 3.6 | · | 1.6 | ·
O=C(Nc1cc(Cl)ccc1Cl)c1cc(S(=O)(=O)NCCc2ccccc2)ccc1F | -2.3 | -12.1 | 8.1 | 8.9 | ·
CCN(CC)c1ccc(NC(=O)Cn2nnc(-c3cccc(OC)c3OC)n2)c(C)c1 | 3.9 | 4.5 | 31.4* | 1.0 | 15.6
[O-][n+]1onc2c1CCC(=N/O)/C2=N\Nc1ccccc1 | -1.9 | 7.3 | · | 2.3 | ·
CC(=O)Nc1ccc(NC(=O)C2(C)Cc3c(-c4ccccc4)ccnc3O2)cc1 (stereo unspecified) | · | · | -4.1 | · | -112.5*
CCS(=O)(=O)c1nc(S(=O)(=O)c2ccc(Cl)cc2)c(N2CCN(C)CC2)s1 | -1.6 | 39.7 | -19.5 | 2.0 | -74.6*
O=C(CNC(=O)c1cccc2ccccc12)OC(C(=O)Nc1cc(C(F)(F)F)ccc1Cl)c1ccccc1 (stereo unspecified) | 5.0 | 12.7 | · | -1.4 | ·
O=C(/C=C/c1ccc(OCCCF)cc1)NCc1ccc(Cl)cc1 | 1.7 | -3.1 | 3.6 | 3.9 | -70.3*
CC(C(=O)NC1CCCC1)N(C(=O)CS(=O)CC(=O)Nc1ccc(F)cc1)c1ccc2c(c1)OCCO2 (stereo unspecified) | -0.4 | -52.4* | 12.2 | -1.2 | 1.0
Cc1ccc(Sc2ccc(/C=N/O)cc2[N+](=O)[O-])cc1 | -7.1 | -19.0 | -12.8 | 2.4 | -69.3*
O=C(O)c1cccc(S(=O)(=O)Nc2ccc3[nH]c(=O)[nH]c3c2)c1 | -8.2 | 3.1 | -10.0 | 1.2 | -24.3
Cc1cc(NC(=O)COCc2cc(-c3ccc(F)cc3)on2)ccc1Br | -1.1 | 1.1 | -0.5 | 10.9 | ·
CO[C@H]1C[C@@H]2CC[C@@H](C)[C@@](O)(O2)C(=O)C(=O)N2CCCC[C@H]2C(=O)O[C@H]([C@H](C)C[C@@H]2CC[C@@H](O)[C@H](OC)C2)CC(=O)[C@H](C)C=C(C)[C@@H](O)[C@@H](OC)C(=O)[C@H](C)C[C@H](C)/C=C/C=CC=C1C | · | · | -10.6 | · | ·
SMILES | D1 potentiator | D1 antag | D3 ag | D1 ag | DRD3 antagonist
COc1cc(OC)cc(-n2nnc(-c3nc(-c4ccccc4Cl)no3)c2N)c1 | -8.1 | -5.1 | -2.4 | 4.5 | ·
Cc1nnc(NC(=O)c2sc3nc(-c4cccs4)cc(C(F)(F)F)c3c2N)s1 | -2.4 | -30.1* | 4.0 | 361.2* | 0.0
O=C(CCN1CCCCC1)c1ccc2c(c1)OCO2 | -3.2 | -6.3 | -12.1 | 3.0 | -65.1*
CCCc1c(C(=O)N/N=C/c2cccs2)nnn1-c1nonc1N | 4.5 | 10.4 | 4.2 | 31.2* | 10.5
Cc1nnc(SCC(=O)NCC2CCCO2)n1Cc1ccccc1 (stereo unspecified) | · | · | 78.1* | · | -8.3
NCCC(=O)N1c2ccccc2Sc2ccc(Cl)cc21 | -1.9 | 1.6 | -6.5 | 59.1* | -9.8
CCOc1ccc([N+](=O)[O-])c(N)c1 | -4.9 | -33.1* | -2.9 | 0.7 | -15.2
C=CCC(=O)OCC(=O)Nc1ccc(Oc2ccccc2)cc1 | -9.0 | -35.2* | · | 2.6 | ·
Cc1cc(C)c(C(O)c2ncc(-c3cccc4ccccc34)[nH]2)c(C)c1 (stereo unspecified) | · | · | -1.6 | · | ?
CCOC(=O)N1CCC(Nc2c(NCCCOC)c(=O)c2=O)CC1 | -12.8 | -34.3* | 16.8 | 2.8 | -29.8
Cc1cccc2sc(N(CCCN(C)C)C(=O)c3ccc(Cl)s3)nc12 | -2.9 | -0.8 | -3.6 | 36.7*! | 7.0
CN(C)CCCN(C(=O)COc1ccccc1)c1nc2c(F)cccc2s1 | 3.4 | 24.4 | -15.9 | 1.3 | 1.6
Cc1ccc(-c2ccc(SCC(=O)NCC3CCCO3)nn2)cc1 (stereo unspecified) | -2.5 | -34.0* | -1.8 | 3.2 | -11.5
CC1(C)N=C(c2cccc(F)c2)C(=O)N1 | -12.6 | 1.8 | 43.4* | -0.2 | 16.0
COc1ccc(CN2CCCC(C(=O)N3CCCCC3)C2)cc1OC (stereo unspecified) | -4.5 | -10.7 | -17.9 | 2.0 | -4.2
CC1CCCCC12NC(=O)N(CC(=O)Nc1cccc(S(=O)(=O)N3CCCCC3)c1)C2=O (stereo unspecified) | 1.3 | -52.9* | -1.6 | 2.0 | 6.1
Cc1cccc(NC(=O)c2cccc(OC(=S)N3CCOCC3)c2)c1C | -3.9 | -32.2* | -3.5 | 2.0 | -10.8
CC(=O)c1ccc2c(c1)N(CCCN1CCN(CCO)CC1)c1ccccc1S2 | · | · | -17.9 | · | ·
Cc1ccc(OCC(=O)Nc2ccc3c(c2)nc(CCN2CCCC2)n3C)cc1 | · | · | -4.6 | · | 0.0
CC(C)(C)NC(=O)CN(C(=O)CCN1CCCc2ccccc21)C(C)(C)C | -0.6 | 4.5 | 4.5 | 1.4 | 17.5

Screening results (PubChem)
